# “And” between values parts separate entries of the source, which are not always exact repeats. Equal values may be shown once. This is part of a sample that, as a whole, favours compounds with a hit. Of some 83,000 tested, about 20% had one in any assay.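 Growth was measured after 48 h exposure to one concentration of compound in 96-well plates. Values under 10 count as active.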 Some structures have more than one record in an assay (separate samples or runs), and their calls can disagree. The source made the active and inactive calls.
# Columns and labels:
# Assay in all cases: NCI-60 one-dose screen, 48 h (100 = growth as untreated, 0 = no growth, -100 = all killed)
# Settings in all cases: 10 µM unless noted
# DU-145 prostate = tested on: DU-145 prostate
# K-562 leukemia = tested on: K-562 leukemia
# MALME-3M melanoma = tested on: MALME-3M melanoma
# MDA-MB-231 breast = tested on: MDA-MB-231 breast
# RXF 393 renal = tested on: RXF 393 renal
# SF-268 CNS = tested on: SF-268 CNS
# SF-295 CNS = tested on: SF-295 CNS
# SF-539 CNS = tested on: SF-539 CNS
# UACC-257 melanoma = tested on: UACC-257 melanoma
# M14 melanoma = tested on: M14 melanoma
# HCT-15 colon = tested on: HCT-15 colon
# SNB-75 CNS = tested on: SNB-75 CNS
# SNB-19 CNS = tested on: SNB-19 CNS
# U251 CNS = tested on: U251 CNS
# PC-3 prostate = tested on: PC-3 prostate
# SK-MEL-5 melanoma = tested on: SK-MEL-5 melanoma
# UACC-62 melanoma = tested on: UACC-62 melanoma
# LOX IMVI melanoma = tested on: LOX IMVI melanoma
# SK-MEL-28 melanoma = tested on: SK-MEL-28 melanoma
# HT29 colon = tested on: HT29 colon
Compound,growth (DU-145 prostate),growth (K-562 leukemia),growth (MALME-3M melanoma),growth (MDA-MB-231 breast),growth (RXF 393 renal),growth (SF-268 CNS),growth (SF-295 CNS),growth (SF-539 CNS),growth (UACC-257 melanoma),growth (M14 melanoma),growth (HCT-15 colon),growth (SNB-75 CNS),growth (SNB-19 CNS),growth (U251 CNS),growth (PC-3 prostate),growth (SK-MEL-5 melanoma),growth (UACC-62 melanoma),growth (LOX IMVI melanoma),growth (SK-MEL-28 melanoma),growth (HT29 colon)
Nc1cc(-c2cccc(OC(F)(F)F)c2)nc2ccc(N3CCCC3)cc12,14.4% (inactive) and 16.2% (inactive) and 5.85% (active),-12.9% (active) and 4.92% (active) and 3.73% (active),-28.6% (active) and 51.7% (inactive) and 24.8% (inactive),5.28% (active) and 18.1% (inactive) and 29.3% (inactive),7.48% (active) and 12.1% (inactive) and 20.7% (inactive),26.1% (inactive) and 28.4% (inactive) and 27.6% (inactive),5.27% (active) and 16.2% (inactive) and 9.05% (active),-39.9% (active) and -21.2% (active) and -28.5% (active),-42.2% (active) and 74.8% (inactive) and 48.9% (inactive),-72.1% (active) and 1.77% (active) and -1.96% (active),7.95% (active) and 7.96% (active) and 7.69% (active),29.7% (inactive) and 34.7% (inactive),31% (inactive) and 30.5% (inactive) and 23% (inactive),-3.82% (active) and 5.25% (active) and 1.38% (active),20.5% (inactive) and 22.2% (inactive) and 18.3% (inactive),-41.1% (active) and -39.4% (active) and -14.8% (active),8.8% (active) and 27.2% (inactive) and 38.7% (inactive),2.06% (active) and 12.6% (inactive) and 20.4% (inactive),-57.4% (active) and 37.1% (inactive) and 52.9% (inactive),–
O=Nc1ccc(O)cc1,97.1% (inactive) and 114% (inactive),109% (inactive) and 98.1% (inactive),107% (inactive) and 135% (inactive),84.9% (inactive) and 68.5% (inactive),99.3% (inactive) and 112% (inactive),88.7% (inactive) and 93.4% (inactive),99.5% (inactive) and 105% (inactive),90.2% (inactive) and 91.5% (inactive),108% (inactive) and 96.8% (inactive),97.8% (inactive) and 102% (inactive),89.3% (inactive) and 92.3% (inactive),95.6% (inactive),106% (inactive) and 99.3% (inactive),101% (inactive) and 94.2% (inactive),85.1% (inactive) and 90% (inactive),98% (inactive) and 109% (inactive),90.2% (inactive) and 93.4% (inactive),90.8% (inactive) and 82.3% (inactive),113% (inactive),–
O=C(N/N=C/c1ccc2c(c1)OCO2)c1ccncc1,114% (inactive) and 113% (inactive),106% (inactive),110% (inactive) and 82.1% (inactive),94.5% (inactive) and 108% (inactive),114% (inactive) and 103% (inactive),109% (inactive) and 102% (inactive),113% (inactive) and 107% (inactive),101% (inactive) and 123% (inactive),92.9% (inactive) and 112% (inactive),105% (inactive) and 103% (inactive),106% (inactive) and 104% (inactive),77.9% (inactive) and 98.4% (inactive),111% (inactive) and 103% (inactive),104% (inactive),104% (inactive) and 88.5% (inactive),105% (inactive),91.3% (inactive) and 97.5% (inactive),97.4% (inactive) and 101% (inactive),103% (inactive) and 106% (inactive),–
Cn1cc(-c2cc3c(Nc4ccc(CC(=O)Nc5cc(C(C)(C)C)on5)cc4)ncnc3[nH]2)cn1,-15% (active) and -3.89% (active),4.78% (active) and 3.56% (active),-50.5% (active) and -22.7% (active),-6.46% (active) and -3.49% (active),-51.7% (active) and -45.7% (active),-27.7% (active) and -23.3% (active),-0.861% (active) and 7.57% (active),-49.9% (active) and -49% (active),-11.9% (active) and -15.9% (active),-34.2% (active) and -49.5% (active),17.5% (inactive) and 34.6% (inactive),-44.8% (active) and -42.3% (active),2.07% (active) and 3.84% (active),0.087% (active) and -9.38% (active),-21.4% (active) and 1.57% (active),-50.7% (active) and 1.16% (active),-77.9% (active) and -80% (active),1.91% (active) and 2.35% (active),-20.2% (active) and -18.4% (active),–
NS(=O)(=O)c1cc2c(cc1Cl)NC(C(Cl)Cl)NS2(=O)=O (configuration not stated),108% (inactive) and 112% (inactive),97% (inactive) and 93.9% (inactive),107% (inactive),105% (inactive) and 108% (inactive),112% (inactive) and 128% (inactive),107% (inactive) and 104% (inactive),118% (inactive) and 111% (inactive),104% (inactive),84.4% (inactive) and 95% (inactive),–,95.3% (inactive) and 101% (inactive),77.7% (inactive) and 114% (inactive),104% (inactive) and 105% (inactive),86.5% (inactive) and 104% (inactive),99% (inactive) and 99.8% (inactive),99.7% (inactive) and 102% (inactive),103% (inactive),98.6% (inactive) and 99.9% (inactive),99.8% (inactive) and 115% (inactive),–
CCOC(=O)C(CNc1ccccc1)C(=O)OCC,109% (inactive),100% (inactive),115% (inactive),103% (inactive),98.4% (inactive),100% (inactive),101% (inactive),101% (inactive),–,109% (inactive),106% (inactive),77.9% (inactive),91.2% (inactive),93.5% (inactive),98.2% (inactive),100% (inactive),103% (inactive),101% (inactive),103% (inactive),105% (inactive)
Nc1ccccc1SC1CC(=O)N(c2cccc3ccccc23)C1=O (configuration not stated),111% (inactive),90.2% (inactive),101% (inactive),91.9% (inactive),93% (inactive),98.1% (inactive),94.7% (inactive),95.6% (inactive),–,105% (inactive),99% (inactive),76.4% (inactive),96.7% (inactive),97.3% (inactive),87.7% (inactive),96.7% (inactive),82.6% (inactive),97.1% (inactive),96.3% (inactive),106% (inactive)
C#CCN(C)Cc1ccccc1,111% (inactive),95.9% (inactive) and 94.2% (inactive),100% (inactive) and 305% (inactive),106% (inactive) and 89.6% (inactive),114% (inactive) and 96.6% (inactive),107% (inactive) and 99.5% (inactive),108% (inactive) and 98.1% (inactive),97.8% (inactive),105% (inactive),–,104% (inactive) and 103% (inactive),–,102% (inactive),105% (inactive) and 101% (inactive),100% (inactive) and 105% (inactive),102% (inactive) and 106% (inactive),92.3% (inactive),96.9% (inactive) and 102% (inactive),111% (inactive) and 114% (inactive),108% (inactive) and 113% (inactive)
CCCCCCCCCCCCCCCCOc1ccc(C)cc1,110% (inactive),108% (inactive),103% (inactive),100% (inactive),118% (inactive),114% (inactive),–,93.2% (inactive),111% (inactive),111% (inactive),108% (inactive),104% (inactive),109% (inactive),101% (inactive),102% (inactive),108% (inactive),105% (inactive),87.3% (inactive),111% (inactive),106% (inactive)
Clc1ccc(NC(Nc2ccc(Cl)cc2)C(Cl)(Cl)Cl)cc1,112% (inactive) and 100% (inactive),17.7% (inactive) and 43.8% (inactive),101% (inactive) and 114% (inactive),87.3% (inactive) and 116% (inactive),111% (inactive) and 113% (inactive),87.7% (inactive) and 90.5% (inactive),90.3% (inactive) and 97% (inactive),110% (inactive) and 100% (inactive),90.1% (inactive) and 99.6% (inactive),–,65.6% (inactive) and 88.7% (inactive),79.2% (inactive) and 105% (inactive),–,95% (inactive) and 110% (inactive),91.9% (inactive),91.3% (inactive) and 85.3% (inactive),9.46% (active) and 62.8% (inactive),74.5% (inactive),105% (inactive) and 114% (inactive),101% (inactive) and 98.4% (inactive)
